Measurements published in PubChem BioAssay (EPA / NIEHS).
Several values for one entry are separate records, joined by “and”; a condition that tells them apart may be missing. Equal values may be shown once. The source holds several records for some structures; these can differ, active in one and inactive in another. Activity calls are given as the source filed them. The calls were made as follows: active = hit-call score of the fitted dose curve at least 0.9, where 1 is the maximum; inactive = score below 0.9.

Experiment: CCTE_Shafer_MEA_dev_firing_rate_mean: CCTE's Neural Network Formation Assay for Mean Firing Rate, Shafer Lab (AID 2284031);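 as to AC50: curve fitted for loss of firing so AC50 reflects decreased mean firing rate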
Method: CCTE_Shafer_MEA_dev assay is conducted using Axion Biosystems 48 well microelectrode array (MEA) plates and Maestro recording system. Each well of the MEA plate contains a grid of 16 microelectrodes embedded in the culture surface. Electrically active cells, such as neurons, can be cultured over the electrodes, and electrical activity in these cells can be recorded extracellularly. The spontaneous firing of neurons is captured from each electrode on a microsecond timescale providing both temporally and spatially precise data. […] The CCTE_Shafer_MEA_dev assay uses primary cultures of rat cortical neurons. Recordings are made on days post-plating 5, 7, 9 and 12. As these cultures mature over time, neural networks develop functional activity and form cohesive networks in which electrical activity can be highly coordinated. CCTE_Shafer_MEA_dev_firing_rate_mean is 1 of 19 assay components of the CCTE_Shafer_MEA_dev assay. It measures the frequency of spikes (action potential firings) as the total number of spikes divided by the length of the recording in a microelectrode array (MEA) using Axion Biosystems Maestro 768 channel amplifier with the AxIS adaptive spike detector. The firing rate is averaged across the active electrodes to report a well-mean value. To collapse across multiple recordings made on days post-plating 5, 7, 9 and 12, the trapezoidal area-under-the-curve of the component is calculated.Data from the assay component CCTE_Shafer_MEA_dev_firing_rate_mean was analyzed into 1 assay endpoint. This assay endpoint, CCTE_Shafer_MEA_dev_firing_rate_mean, was analyzed in the negative analysis fitting direction relative to DMSO as the negative control and baseline of activity. Using a type of functional reporter, gain or loss-of-signal activity can be used to understand electrical activity.
On the day prior to culture, each well was coated thoroughly with 150 uL of 0.05% polyethyleneimine (PEI, Sigma Cat P3143) in 50 mM HEPES (Sigma Cat H7523) at a pH of 8. The plate was incubated at 37C for one hour. PEI was rinsed out with 500 uL of sterile water three times. Plates were stored at 4C until the day of culture. This culture was plated at a seeding density of 1.5 x 10^5 cells/well on a 48-well MEA plate, prepared as described above. Cells were administered via a 25 uL media/laminin ([…]; Sigma Cat L2020-1MG) drop directly onto the microelectrode array, as adding the cells with the laminin results in better attachment than pre-coating with laminin. After 2 hours, an additional 475 uL of cortical media was added and the cells returned to the incubator. Exposure starts at day 0 of plating and is continued over twelve days of network development until the experiment is terminated. Cells are fed with fresh medium on DIV 5 and 9, following the recordings on those days. The entire volume of media in the well is exchanged and any vehicle or compound treatment is renewed. Complete details are found in OP-NHEERL/ISTD/SBB/TJS/2015-03-r0 (available on request, email shafer.tim@epa.gov). Measurement of the electrical activity is non-invasive, and recordings can be made from the same plate over multiple different days of the culture. In cortical neurons, this allows for the measurement of extracellular action potentials over the period during which networks form in the MEA plate.

Compound | outcome | AC50
COP(N)(=O)SC (stereo not drawn) | inactive | 
CCCCC(CC)COC(=O)c1ccccc1C(=O)OCC(CC)CCCC (stereo not drawn) | inactive | 2.98 µM (active) and 3.04 µM (active)
CCCCOC(=O)c1ccccc1C(=O)OCCCC | inactive | 
C=CC1(C)OC(=O)N(c2cc(Cl)cc(Cl)c2)C1=O (stereo not drawn) | inactive | 
CNC(=O)ON=CC(C)(C)SC | inactive | 
C=CCC1=C(C)C(OC(=O)C2C(C=C(C)C)C2(C)C)CC1=O (stereo not drawn) | inactive | 
CCCCNC(=O)OCC#CI |  | 3.81 µM (active) and 2.25 µM (active)
CO/C=C(/C(=O)OC)c1ccccc1Oc1cc(Oc2ccccc2C#N)ncn1 |  | 925 nM (active) and 1.71 µM (active)
CCOC(=O)CC(SP(=S)(OC)OC)C(=O)OCC (stereo not drawn) | inactive | 
COC(=O)N(OC)c1ccccc1COc1ccn(-c2ccc(Cl)cc2)n1 | inactive | 79.6 nM (active)
CCCCNC(=O)n1c(NC(=O)OC)nc2ccccc21 | inactive | 
N#Cc1nn(-c2c(Cl)cc(C(F)(F)F)cc2Cl)c(N)c1S(=O)C(F)(F)F (stereo not drawn) | inactive | 
CCNc1nc(Cl)nc(NC(C)C)n1 | inactive | 
C=CCC1=C(C)[C@@H](OC(=O)[C@@H]2[C@@H](C=C(C)C)C2(C)C)CC1=O | inactive | 
Cc1c(F)c(F)c(COC(=O)C2C(/C=C(\Cl)C(F)(F)F)C2(C)C)c(F)c1F (stereo not drawn) |  | 598 nM (active)
COc1ccc(C(c2ccc(OC)cc2)C(Cl)(Cl)Cl)cc1 | inactive | 
CC(C)(C)c1ccc(CSc2cnn(C(C)(C)C)c(=O)c2Cl)cc1 |  | 4.92 nM (active)
COP(=S)(OC)Oc1nc(Cl)c(Cl)cc1Cl | inactive | 
CN(C)C(=S)SSC(=S)N(C)C |  | 7.36 nM (active)
Cc1ccc(-c2c(Cl)nc(C#N)n2S(=O)(=O)N(C)C)cc1 |  | 18000 nM (active)
CCOc1cc(Oc2ccc(C(F)(F)F)cc2Cl)ccc1[N+](=O)[O-] |  | 12800 nM (active)
